Screening data as filed in PubChem BioAssay.
PPC-1+TRAIL kill: compounds killing PPC-1 cancer cells with TRAIL present (potentiator screen, no TRAIL-free arm); PPC-1 cells + TRAIL, ATPLite viability luminescence; cell killing (% activity), % at 4 µM or 5 µM; 220,000 tested, 0.41% active; AID 1443;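 active = cell killing above 50% in the first pass at 4 µM, then a duplicate retest at 5 µM averaging 50% or more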;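 note: plate controls were cells with TRAIL plus DMSO for no effect and medium-only wells lacking cells for full effect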
C8 TRAIL sens: caspase-8 TRAIL sensitization; NB7+C8 cells + TRAIL, ATPlite viability luminescence; inhibition (viability loss, TRAIL sensitization), % at 10 µM; 360,000 tested, 1% active;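 active = compounds causing at least 50% loss of cell viability in the single-dose screen, relative to plate controls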
SENP6 block: blocks the human protease SENP6; Recombinant SENP6 catalytic domain, aminoluciferin luminescence; 330,000 tested, 1.8% active; inhibition, % at 10 µM;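 active = inhibition above about 50% at the single tested dose, limit read from the data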;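 note: plate controls were DMSO wells with enzyme for no effect and DMSO wells lacking enzyme for full effect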
Target sequence (Q9GZR1 628-1112 limits assumed): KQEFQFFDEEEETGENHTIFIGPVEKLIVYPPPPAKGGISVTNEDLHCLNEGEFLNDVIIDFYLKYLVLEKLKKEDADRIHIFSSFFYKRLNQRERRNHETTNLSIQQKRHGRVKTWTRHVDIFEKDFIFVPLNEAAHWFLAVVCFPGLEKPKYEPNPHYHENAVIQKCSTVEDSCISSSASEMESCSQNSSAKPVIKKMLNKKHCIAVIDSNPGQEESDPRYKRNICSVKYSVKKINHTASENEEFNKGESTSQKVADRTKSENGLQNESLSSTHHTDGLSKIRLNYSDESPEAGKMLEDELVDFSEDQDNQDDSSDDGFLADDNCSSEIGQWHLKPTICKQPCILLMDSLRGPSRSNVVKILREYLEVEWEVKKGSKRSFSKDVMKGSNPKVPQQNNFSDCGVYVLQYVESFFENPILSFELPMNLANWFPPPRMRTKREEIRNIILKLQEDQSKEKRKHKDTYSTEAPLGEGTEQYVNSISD
SENP8 block-1: blocks the human protease SENP8; Q96LD8; inhibition, % at 10 µM; 330,000 tested, 1.2% active; purified SENP8, Z-RLRGG-aminoluciferin cleavage, luminescence; in the data active = inhibition above about 50%
Target sequence (Q96LD8 whole entry, looked up): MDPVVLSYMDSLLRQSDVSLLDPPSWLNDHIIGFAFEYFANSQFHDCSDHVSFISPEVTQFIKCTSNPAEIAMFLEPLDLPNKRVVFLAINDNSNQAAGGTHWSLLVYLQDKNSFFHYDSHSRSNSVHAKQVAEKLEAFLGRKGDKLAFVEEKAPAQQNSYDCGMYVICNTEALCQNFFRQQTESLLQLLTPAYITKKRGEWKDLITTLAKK
SENP7 block: inhibitors of human SENP7 protease; recombinant SENP7, Z-RLRGG-aminoluciferin luminescence, 40 min; inhibition, % at 5 µM; AID 434973; 330,000 tested, 1.5% active; Q9BQF6;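 active = inhibition above about 50% at the single test dose, limit read from the data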;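 note: plate controls were DMSO with enzyme for no effect and no enzyme buffer wells for full effect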
SENP8 block-2: SENP8 (human) protease inhibition; AID 602440; Q96LD8; recombinant SENP8, Nedd8 substrate fluorescence; inhibition, % at 20 µM; 360,000 tested, 0.64% active; in the data active = inhibition mostly above about 40%, no sharp cut-off; inactive = mostly below about 27%
SENP8 confirm: confirmation of human SENP8 protease inhibitors; shares compounds with SENP7 block; Recombinant SENP8, Z-RLRGG-aminoluciferin luminescence, 60 min; inhibition, % at 12.5 µM; 6,200 tested, 40% active; AID 488912;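 active = mean inhibition across replicates above about 50%, limit read from the data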
SENP6 confirm: confirmation of human SENP6 protease inhibitors; shares compounds with SENP7 block; recombinant SENP6, Z-RLRGG-aminoluciferin luminescence; inhibition, % at 12.5 µM; 6,200 tested, 58% active; AID 488915
SENP7 conf: confirmation of human SENP7 protease inhibitors | AID 488917 | shares compounds with SENP7 block | recombinant SENP7, Z-RLRGG-aminoluciferin luminescence, 40 min | 6,200 tested, 69% active | inhibition, % at 12.5 µM
Casp3 SENP sel: caspase-3 inhibition (SENP selectivity assay); shares compounds with SENP7 block; purified caspase-3, Z-DEVD-aminoluciferin luminescence, 60 min; inhibition, % at 12.5 µM; 6,200 tested, 60% active; AID 488918;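 active = mean inhibition above about 50%, limit read from the data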;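 note: plate controls were enzyme with DMSO for no effect and wells without caspase-3 for full effect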
SENP luc ctr: luminescence interference (SENP counter-screen). 6,200 tested, 39% active. AID 488919. Pre-incubated SENP8/Z-RLRGG-aminoluciferin, luciferase luminescence interference. inhibition, % at 12.5 µM. shares compounds with SENP7 block;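 active = mean inhibition above about 50% when retested at one dose, limit read from the data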;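 note: plate controls were DMSO wells with completed reaction for no effect and substrate without enzyme for full effect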
Active calls of the source: *; i = inactive; nt = no result given. Shown are actives, neighbours in structure and some others; about 3% of the full set was active somewhere.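 Rule for the calls, unless noted: active = mean inhibition above about 50% in the one-dose retest (limit read from the data); inactive = the rest.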

SMILES | PPC-1+TRAIL kill | C8 TRAIL sens | SENP6 block | SENP8 block-1 | SENP7 block | SENP8 block-2 | SENP8 confirm | SENP6 confirm | SENP7 conf | Casp3 SENP sel | SENP luc ctr
N=c1oc2cc(O)ccc2cc1C(=O)Nc1ccc(F)cc1 | nt | 27 | 96* | 92* | 98* | -292 | 91* | 94* | 100* | 84* | 62*
O=C(N/N=C/c1cc([N+](=O)[O-])ccc1O)c1ccc2c(c1)OCCO2 | 36 | 52* | 93* | 85* | 89* | -4 | 14 | 18 | 16 | 23 | -1
Cc1ccc(N=Cc2c(O)c3ccccc3oc2=O)cc1F | nt | 6 | -11 | 35 | 70* | -200 | 31 | 25 | 33 | 9 | 18
C/C(=N\OC(=O)c1ccccc1F)c1nccs1 | -10 | 4 | 79* | -6 | 79* | 16 | 60* | 53* | 92* | 6 | 33
CCN1CCN(Cc2ccc(NC(=O)c3ccc(C)c(NC(=O)c4cc(-c5ccc(Br)cc5)n[nH]4)c3)cc2C(F)(F)F)CC1 | 18 | 32 | -11 | -14 | -1 | 10 | nt | nt | nt | nt | nt
CCOC(=O)N1CCN(S(=O)(=O)c2cc([N+](=O)[O-])c(C)cc2C)CC1 | 2 | 1 | 10 | 2 | -3 | -26 | nt | nt | nt | nt | nt
CSc1ncccc1C(=O)OCc1ccccc1F | 7 | -3 | 72* | 50* | 43 | 16 | 53* | 55* | 79* | 51* | 56*
NC(Cc1ccc(Cl)cc1)c1csc(NC(=O)NCCc2ccccc2)n1 (stereo not given) | nt | 28 | nt | nt | nt | 14 | nt | nt | nt | nt | nt
COc1ccc(C(=O)O/N=C(\N)c2ccc(Cl)cc2)cc1 | nt | 23 | 58* | 45 | 68* | 18 | 45 | 42 | 84* | 72* | 42
Cc1ccc(-c2nc3ccccc3nc2NN)cc1 | 10 | 15 | 91* | 85* | 79* | -312 | 20 | 67* | 92* | 74* | 31
COc1ccc(/C=C/c2nc3ccccc3c(=O)o2)cc1 | nt | 75* | 90* | 84* | 78* | -329 | 71* | 71* | 83* | 63* | 65*
COc1ccc(NC(=O)c2cccs2)cc1 | 23 | 11 | 60* | 16 | 31 | 38 | 34 | 31 | 74* | 79* | 62*
CC(=O)c1ccc(OC2(C)CCN(Cc3cc4ccccc4[nH]3)C2)cc1 (stereo not given) | nt | 2 | nt | nt | nt | 23 | nt | nt | nt | nt | nt
CSc1ncccc1C(=O)OCc1ccc(COC(=O)c2cccnc2SC)cc1 | 9 | nt | nt | nt | nt | nt | nt | nt | nt | nt | nt
Cc1c(C(=O)O)cccc1-c1ccc(/C=C2/NC(=O)N(c3ccccc3)C2=O)o1 | -13 | -8 | 64* | 60* | -1 | -409 | -10 | 79* | 92* | 16 | 12
CC(C)C(C)NC(=O)COC(=O)c1cccc(C(=O)OCC(=O)NC(C)C(C)C)n1 (stereo not given) | -12 | -4 | 0 | -2 | 5 | 10 | nt | nt | nt | nt | nt
CN=C1S/C(=C\c2ccc(N3CCOCC3)c(F)c2)C(=O)N1C | 19 | 17 | -17 | -7 | 12 | -274 | nt | nt | nt | nt | nt
O=C1NC[C@H](CCCCN2C[C@H](Cc3ccccc3)N(CC3CCCCC3)C(=O)C2=O)N(CC2CCCCC2)C1=O | nt | -1 | nt | nt | nt | 12 | nt | nt | nt | nt | nt
Cc1cccc(CC2CC(=O)N(c3nc4ccccc4s3)C2=O)c1 (stereo not given) | 30 | -22 | 6 | -4 | -1 | 9 | nt | nt | nt | nt | nt
O=C1/C(=C\c2cccnc2)Sc2ccccc21 | 24 | -12 | 23 | -2 | 4 | -49 | nt | nt | nt | nt | nt
c1ccc(-c2nnc(-c3ccco3)o2)cc1 | 18 | 2 | 47 | 16 | 44 | -78 | nt | nt | nt | nt | nt
COC(=O)c1sc(NC(=O)c2cc3c(s2)CCCC3)nc1C | 4 | 25 | 23 | 35 | 80* | -221 | 34 | 34 | 90* | 52* | 40
CN(CC(=O)Nc1ccccc1Cl)C(=O)COC(=O)c1ccccc1[N+](=O)[O-] | nt | 3 | 1 | -6 | 101* | 3 | 0 | 4 | 7 | 4 | -2
CN1C(=O)C(CC(=O)O)S/C1=N\N=C\c1ccc(O)cc1O (stereo not given) | 15 | -5 | 61* | 28 | 41 | -42 | 34 | 33 | 74* | 80* | 40
O=C(Nc1ccc(C(=O)O)cc1)Nc1cccc2ccccc12 | nt | 4 | 58* | 17 | 34 | -74 | 38 | 34 | 65* | 62* | 34
SMILES | PPC-1+TRAIL kill | C8 TRAIL sens | SENP6 block | SENP8 block-1 | SENP7 block | SENP8 block-2 | SENP8 confirm | SENP6 confirm | SENP7 conf | Casp3 SENP sel | SENP luc ctr
CCOc1ccc(NC(=O)c2nccnc2CO)cc1 | 25 | 49 | 53* | 14 | 48 | -12 | 38 | 35 | 74* | 82* | 55*
Cc1nn(CC(=O)N2CCN(c3cccc(C(F)(F)F)c3)CC2)c(=O)c2cccn12 | nt | -5 | -7 | -1 | 8 | 8 | nt | nt | nt | nt | nt
CC(=O)Nc1ccc2nc(NC(=O)c3cccs3)sc2c1 | 26 | 31 | 93* | 83* | 92* | -409 | 56* | 87* | 93* | 90* | 48
COc1cc(/C=N/N2C(=O)c3ccccc3C2=O)ccc1O | 8 | 1 | 33 | -9 | -9 | -2 | nt | nt | nt | nt | nt
Cc1c(NS(=O)(=O)c2ccc(NC(=O)CCC(=O)O)cc2)c(=O)n(-c2ccccc2)n1C | nt | -1 | -11 | -2 | 17 | 18 | nt | nt | nt | nt | nt
CN=CC1=C(O)c2ccccc2C1=O | -4 | -12 | 1 | 2 | -4 | 2 | nt | nt | nt | nt | nt
Cc1ccc(O)c(C2=Nc3ccccc3C2(C)C)c1 | 10 | -5 | 71* | 49 | 56* | 22 | 21 | 64* | 89* | 33 | 28
O=C(OCC1COc2ccccc2O1)c1c(F)cccc1F (stereo not given) | -13 | 26 | -2 | -7 | 83* | 10 | 2 | 2 | 1 | 0 | 10
C[C@@H]1CN([C@H](C)CO)C(=O)CCCn2nncc2CO[C@H]1CN(C)C(=O)c1ccc(N2CCN(C)CC2)cc1 | nt | 4 | nt | nt | nt | 7 | nt | nt | nt | nt | nt
Cn1c2ccccc2c(=O)c2cc(C#CC3(O)CCCCC3)ccc21 | nt | 92* | 96* | 92* | 97* | i | 46 | 57* | 36 | 62* | 78*
